An excerpt weighted towards active compounds, which were near 21% of everything screened.
FBPA Giardia inh: qHTS Assay for Inhibitors of Fructose-1,6-bisphosphate Aldolase from Giardia Lamblia | purified Giardia FBPA | Potency, µM (series often up to 59.6 µM), most hits filed as inhibitors | 290,000 tested, 0.71% active; note: nearly all actives have a fitted effect of over 55% in size
Target sequence (A8B2U2 whole entry, looked up): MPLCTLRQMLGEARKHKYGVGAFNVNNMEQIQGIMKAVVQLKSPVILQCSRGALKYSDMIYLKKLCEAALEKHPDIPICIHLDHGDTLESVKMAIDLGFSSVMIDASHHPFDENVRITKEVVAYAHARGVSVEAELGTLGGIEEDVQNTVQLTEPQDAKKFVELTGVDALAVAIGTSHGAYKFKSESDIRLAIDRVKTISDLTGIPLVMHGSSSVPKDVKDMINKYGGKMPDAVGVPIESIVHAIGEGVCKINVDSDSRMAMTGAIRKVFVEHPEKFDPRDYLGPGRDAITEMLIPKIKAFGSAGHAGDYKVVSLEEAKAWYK
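40 nM FBPA preincubated 10 min at RT with compound (up to 57.5 uM final), then substrate plus GAPDH/TPI/NAD/arsenate coupling and diaphorase/resazurin added. Fluorescence read after 20 min at RT, 525/598 nm.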
Pf growth 96h: Primary qHTS for delayed death inhibitors of the malarial parasite plastid, 96 hour incubation; P. falciparum luciferase reporter growth, 96 h; Potency, µM (highest dose often 28.7 µM), hits mostly inhibitors; 320,000 tested, 6.9% active
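Parasite growth measured via integrated firefly luciferase reporter in P. falciparum. Infected erythrocytes at 2% hematocrit, 0.05% parasitemia final were treated 96 hours at 37 C under 5% CO2, and luminescence was read.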
Shiga inhibitor: A qHTS for Small Molecule Inhibitors of Shiga Toxin | Vero cells, Shiga toxin protein synthesis inhibition reporter | inhibition, % at 38.7 µM | 290,000 tested, 9.2% active; in the data active = inhibition mostly above about 28%, no sharp cut-off; inactive = mostly below about 43%
Pf growth 48h: Primary qHTS for delayed death inhibitors of the malarial parasite plastid, 48 hour incubation | P. falciparum luciferase growth in erythrocytes, 48 h | Potency, µM (titrated, usually from 28.7 µM), most hits filed as inhibitors | 310,000 tested, 5.9% active | AID 504832, 2011
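Luciferase-expressing P. falciparum in infected erythrocytes (2% hematocrit, 0.1% parasitemia final) in RPMI 1640/0.5% Albumax were exposed to compound for 48 hours at 37 C, 5% CO2; growth read as luminescence.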
NS1 inh: qHTS Assay for Inhibitors of Influenza NS1 Protein Function. Potency, µM (highest dose often 46.1 µM). 270,000 tested, 0.4% active; calls by dose curve; note: actives are rising curves; nearly all actives have a fitted effect of over 50% in size
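Compounds were scored for reversing the slow growth caused by influenza A NS1 in S. cerevisiae, measured by optical density at 600 nm. Assay medium contained 2% galactose at pH 6.0; NS1-free yeast of the same strain were the positive control.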
CHX counter: Cycloheximide Counterscreen for Small Molecule Inhibitors of Shiga Toxin | 300,000 tested, 12% active | AID 2314, 2010 | max response, % | cell reporter, cycloheximide protein synthesis inhibition counterscreen; in the data active = max response mostly above about 13%, no sharp cut-off; inactive = mostly below about 14%; note: read at 38.3 µM for the half of the compounds with a filed dose
A number is an active result; [ ] = another dose, or the depositor's remark. Unless noted, calls come from the whole dose curve; as a rule, active = well fitted curve in the direction sought with a large enough effect; inconclusive = small, poorly fitted or top-dose-only effect, or another doubt; inactive = no such curve, though single readings can be large; an effect the other way counts as inactive or inconclusive.

Cc1ccccc1Cn1c(C(C)O)nc2ccccc21 (centres undefined) was read as FBPA Giardia inh inactive, Pf growth 96h inactive, Shiga inhibitor inactive, Pf growth 48h inconclusive, NS1 inh inactive and CHX counter inactive.
`CCOc1ccccc1NC(=O)CSc1ccc(-c2sc(C)nc2C)nn1` gave Pf growth 96h 10µM, Shiga inhibitor inactive, Pf growth 48h inconclusive, NS1 inh inactive and CHX counter inactive.
Screening Cc1cccc(-c2cccc(NC(=O)C3CCCN(C(=O)c4ocnc4C)C3)c2)c1 (centres undefined) returned FBPA Giardia inh inactive, Pf growth 96h inconclusive, Shiga inhibitor 40.0, Pf growth 48h inactive, NS1 inh inactive and CHX counter 29.0.
CCOC(=O)c1c(C)[nH]c(C(=O)COC(=O)c2ccc(O)cc2O)c1C was read as FBPA Giardia inh inactive, Pf growth 96h inactive, Shiga inhibitor inactive, Pf growth 48h inactive, NS1 inh inactive and CHX counter 18.5.
`FC(F)(F)c1cnc2c(-c3ccccc3)n[nH]c2c1` gave FBPA Giardia inh inactive, Pf growth 96h inactive, Shiga inhibitor 83.0, Pf growth 48h inactive, NS1 inh inactive and CHX counter 29.0.
FC(F)Oc1ccc(-c2c[n+]3c(n2-c2ccccc2)CCCCC3)cc1 was read as FBPA Giardia inh inactive, Pf growth 96h inconclusive, Shiga inhibitor inactive, Pf growth 48h inconclusive, NS1 inh inactive and CHX counter inactive.
`CC(C)(C)NC[C@H](O)COc1cccc2c1CCC(=O)N2` gave FBPA Giardia inh inactive, Pf growth 96h inactive and Pf growth 48h inactive.
Screening Cc1onc(-c2ccccc2)c1C(=O)N1CCN(S(=O)(=O)c2ccc(OC(F)(F)F)cc2)CC1 returned FBPA Giardia inh inactive, Pf growth 96h inconclusive, Shiga inhibitor inactive, Pf growth 48h inactive, NS1 inh inactive and CHX counter inactive.
Screening CC(C)C[C@@H](N)C(=O)Nc1ccc2ccccc2c1 returned NS1 inh inactive.
For CCN(CC)S(=O)(=O)c1cccc(-c2nnc(SCC(=O)NC)n2N)c1 the results were FBPA Giardia inh inactive, Pf growth 96h inactive, Shiga inhibitor inactive, Pf growth 48h inactive, NS1 inh inactive and CHX counter inactive.
`CC1(C)CC(=O)C/C(=N\NC(=S)NCc2ccccc2)C1` gave FBPA Giardia inh inactive, Pf growth 96h inconclusive, Shiga inhibitor inactive, Pf growth 48h inconclusive and CHX counter inactive.
For C#CCOC(=O)/C(=C/C=C/c1ccccc1)NC(=O)c1ccccc1 the results were FBPA Giardia inh inactive, Pf growth 96h inactive, Shiga inhibitor inactive, Pf growth 48h inactive, NS1 inh inactive and CHX counter inactive.
`COC(=O)c1ccc(CO/N=C/c2ccc(OC)cc2)o1` gave FBPA Giardia inh inactive, Pf growth 96h inactive, Shiga inhibitor 58, Pf growth 48h inactive and CHX counter 53.
COc1ccccc1NS(=O)(=O)c1ccc(NC(=O)CCNC(=O)c2ccco2)cc1 was read as FBPA Giardia inh inactive, Pf growth 96h 8.3µM, Shiga inhibitor inactive, Pf growth 48h inconclusive, NS1 inh inactive and CHX counter inactive.
`CC(C)CNC(=O)C(=O)NCC1OCCCN1S(=O)(=O)c1ccc2c(c1)OCCO2` (centres undefined) gave Pf growth 96h inactive, Shiga inhibitor inactive, Pf growth 48h inactive, NS1 inh inactive and CHX counter inactive.
Screening O=C(C1CCN(c2nnc(-n3cccc3)s2)CC1)N1CCN(Cc2ccc3c(c2)OCO3)CC1 returned FBPA Giardia inh inactive, Pf growth 96h 1.47µM, Shiga inhibitor inactive, Pf growth 48h inconclusive, NS1 inh inactive and CHX counter inactive.
For N#Cc1ccc(Cl)cc1NC(=O)CNc1cccc(S(=O)(=O)N2CCCC2)c1 the results were Pf growth 96h inactive and Pf growth 48h inconclusive.
For C/C(=C\C(=O)c1ccc(Br)cc1)NCc1ccc(C)cc1 the results were FBPA Giardia inh inactive, Pf growth 96h inactive, Shiga inhibitor inactive, NS1 inh inactive and CHX counter inactive.
For COc1ccc(C(=O)Cn2c(C(=O)/C=C/c3ccccc3)nc3ccccc32)cc1 the results were FBPA Giardia inh inactive, Shiga inhibitor inactive, Pf growth 48h 10.4µM, NS1 inh inconclusive and CHX counter inactive.
Screening O=C(NCCCN1CCOCC1)c1ccc(/C=C2\Oc3ccccc3N(Cc3ccccc3F)C2=O)cc1 returned FBPA Giardia inh inactive, Pf growth 96h 8.3µM, Shiga inhibitor inactive, Pf growth 48h inactive, NS1 inh inactive and CHX counter inactive.
Cn1cc([C@@H]2C[C@H]3CN(Cc4cccc(Cl)c4)C(=O)[C@]34CCCN24)c2ccccc21 was read as FBPA Giardia inh inactive, Pf growth 96h inconclusive, Shiga inhibitor inactive, Pf growth 48h 12µM, NS1 inh inactive and CHX counter inactive.
For COc1cc2c(cc1OC)[C@@H]1O[C@](CCCCN3C(=O)c4ccccc4C3=O)(C2)Oc2cc(C)n(-c3ccccc3)c(=O)c21 the results were FBPA Giardia inh inactive[12.9 µM], Pf growth 96h inconclusive, Shiga inhibitor inactive, Pf growth 48h 1.1µM, NS1 inh inactive and CHX counter inactive.
Screening C=C(C)[C@@H]1CC=C(CN2CCC(N3CCC(C(=O)N4CCCC4)CC3)CC2)CC1 returned FBPA Giardia inh inactive, Pf growth 96h inactive, Shiga inhibitor inactive, Pf growth 48h 7.4µM, NS1 inh inactive and CHX counter inactive.
`O=C(O)c1ccc(CSc2nnc(-c3ccccc3Br)o2)cc1` gave FBPA Giardia inh inactive, Pf growth 96h inactive, Shiga inhibitor inactive, Pf growth 48h inactive, NS1 inh inactive and CHX counter inactive.
`C=CCn1c(SCC(=O)c2[nH]c(C)c(C(=O)OC)c2C)nc2scc(-c3ccc(OC)c(OC)c3)c2c1=O` gave FBPA Giardia inh inactive, Pf growth 96h 2.94µM, Shiga inhibitor inactive, Pf growth 48h inconclusive, NS1 inh inactive and CHX counter inactive.
For COc1ccc(-c2nnc(Nc3nc4c(OC)cccc4s3)o2)cc1 the results were FBPA Giardia inh inconclusive, Pf growth 96h inactive, Shiga inhibitor inactive, NS1 inh inactive and CHX counter inactive.
Screening CCn1cc(S(=O)(=O)Nc2cc(C(=O)OC)ccc2C)cn1 returned Pf growth 96h inactive, Shiga inhibitor inactive, Pf growth 48h inactive, NS1 inh inactive and CHX counter inactive.
For CN(C)c1ccc(C2NC(=O)c3ccccc3N2)cc1 (centres undefined) the results were FBPA Giardia inh inactive, Pf growth 96h inactive, Shiga inhibitor 66, Pf growth 48h inactive, NS1 inh inactive and CHX counter 46.
For CCOCCCNC(=O)/C(C#N)=C/c1ccc(-c2ccc(S(=O)(=O)N3CCOCC3)cc2)o1 the results were FBPA Giardia inh inactive, Pf growth 96h 13µM, Shiga inhibitor inactive, Pf growth 48h inactive, NS1 inh inactive and CHX counter inactive.
